Data on five compounds can be found in PubChem BioAssay (NCATS).

Structures are written as SMILES. Several values for one entry are separate records, joined by “and”; a condition that tells them apart may be missing. Identical values can stand only once. Inconclusive results are not listed. Activity calls are given as the source filed them. Unless noted, calls follow the shape of the dose curve; as a rule, active = well fitted curve in the direction sought with a large enough effect; inconclusive = small, poorly fitted or top-dose-only effect, or another doubt; inactive = no such curve, though single readings can be large; an effect the other way counts as inactive or inconclusive.

In assay [1] the test system is Zika virus NS2B-NS3 protease. In words: Primary screen GU AMC qHTS for Zika virus inhibitors (AID 1347154).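 Also: 0% = no-inhibitor control and -100% = no-enzyme control; nearly all actives have a fitted effect of over 70% in size.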 The procedure, abridged:
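Fluorogenic AMC-substrate cleavage by noncovalent NS2B-NS3 protease complex (25 nM, pH 8.0 Tris buffer with Tween 20) followed for 15 minutes at room temperature (~20% conversion). Percent inhibition from ex340/em450 signal change, fitted by 4-parameter Hill equation.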
For orientation: Quantitative high-throughput screening tests each substance at several concentrations.

A short description of assay [2]: Counterscreen qHTS for small molecule stabilizers of the endoplasmic reticulum resident proteome: GLuc-NoTag assay (AID 1508627).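 Also: 0% = thapsigargin alone and -100% = DMSO vehicle control.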 The procedure, abridged: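 Counterscreen line: SH-SY5Y-GLuc-NoTag cells, treated with compound 19 hr before a 4 hr, 100 nM thapsigargin calcium depletion. Secreted Gaussia luciferase in the medium was measured by luminescence after coelenterazine was added (0.07x final), with cells unlysed.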
For orientation: Counterscreens check selectivity or assay interference.

The nature of assay [3]: Confirmatory qHTS for small molecule stabilizers of the endoplasmic reticulum resident proteome: Secreted ER Calcium Modulated Protein (SERCaMP) assay (AID 1508628). Also: nearly all actives have a fitted effect of over 40% in size. Also: potency is read from the fitted curve at half-maximal effect. The procedure, abridged: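 Reporter secretion upon ER calcium depletion (100 nM thapsigargin, 4 h, 37C) is measured as medium luminescence with coelenterazine, after 16 h compound pretreatment of SH-SY5Y-GLuc-SERCaMP cells; primary at three concentrations up to 38.3 uM, follow-up at 11 (up to 76.6 uM).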

A short description of assay [4]: Cell Viability qHTS for small molecule stabilizers of the endoplasmic reticulum resident proteome (AID 1508629).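 Also: human SH-SY5Y neuroblastoma cells carrying the GLuc-SERCaMP reporter; compound exposure about 46 h in total before the viability read; % is scaled to controls: 0 for no effect and ±100 for the full control effect.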 The settings on record: cell viability counter-screen, 100 nM thapsigargin for final 4 h.
Assay [5] deals with Cytochrome P450 3A4 (Homo sapiens) (UniProt P08684). In words: qHTS Assay for Inhibitors and Substrates of Cytochrome P450 3A4 (AID 884). Also: % is scaled to controls: 0 for no effect and ±100 for the full control effect; nearly all actives have a fitted effect of over 50% in size. The procedure, abridged: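 Luminescent readout of luciferin produced by CYP3A4 (20 nM) dealkylation of Luciferin-PPXE, 25 uM (its KM). NADPH-driven reaction ran 60 min at RT after 10 min compound preincubation; data scaled to 57 uM ketoconazole as 100% inhibition.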
Chain of Cytochrome P450 3A4 (Homo sapiens) (P08684 whole entry, looked up): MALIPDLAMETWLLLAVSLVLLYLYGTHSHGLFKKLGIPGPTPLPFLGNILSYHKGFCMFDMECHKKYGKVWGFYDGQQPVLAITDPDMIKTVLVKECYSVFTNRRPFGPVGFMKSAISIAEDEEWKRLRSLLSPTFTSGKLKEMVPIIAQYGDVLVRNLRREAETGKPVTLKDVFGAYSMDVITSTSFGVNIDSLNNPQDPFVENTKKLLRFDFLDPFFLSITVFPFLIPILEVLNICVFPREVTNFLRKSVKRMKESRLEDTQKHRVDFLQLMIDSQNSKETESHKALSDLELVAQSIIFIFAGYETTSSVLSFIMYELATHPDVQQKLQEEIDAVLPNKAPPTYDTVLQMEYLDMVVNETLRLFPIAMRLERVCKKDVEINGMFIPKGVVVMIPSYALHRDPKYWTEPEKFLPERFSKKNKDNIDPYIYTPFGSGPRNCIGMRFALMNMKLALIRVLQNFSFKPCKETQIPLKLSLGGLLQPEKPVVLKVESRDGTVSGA

Assay [6] deals with Cytochrome P450 1A2 (Homo sapiens) (UniProt P05177). In words: p450-cyp1a2 (AID 410; calls by dose curve; also: potency is read from the fitted curve at half-maximal effect). In a few lines: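 Luminescent demethylation readout: Luciferin-ME (100uM, equal to Km) turned over by 20nM CYP1A2 for 60 min at room temperature after NADPH regeneration addition, following 10 min compound preincubation. Normalization used 57 uM furafylline as full inhibition.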
Chain of Cytochrome P450 1A2 (Homo sapiens) (P05177 whole entry, looked up): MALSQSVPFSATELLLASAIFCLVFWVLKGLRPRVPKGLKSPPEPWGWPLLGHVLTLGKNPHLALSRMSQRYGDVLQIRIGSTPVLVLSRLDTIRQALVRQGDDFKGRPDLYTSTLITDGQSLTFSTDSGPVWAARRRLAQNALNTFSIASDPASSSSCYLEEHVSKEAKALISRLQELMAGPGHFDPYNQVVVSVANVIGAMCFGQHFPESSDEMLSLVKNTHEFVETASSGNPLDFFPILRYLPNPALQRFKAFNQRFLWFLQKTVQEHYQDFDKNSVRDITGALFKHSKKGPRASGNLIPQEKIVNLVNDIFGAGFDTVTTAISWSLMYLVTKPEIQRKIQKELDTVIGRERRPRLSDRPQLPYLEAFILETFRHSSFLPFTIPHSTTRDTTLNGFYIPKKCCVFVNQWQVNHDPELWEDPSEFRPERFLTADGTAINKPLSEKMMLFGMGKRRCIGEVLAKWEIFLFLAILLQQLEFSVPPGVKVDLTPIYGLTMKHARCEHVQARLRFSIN
The target in assay [7] is Glucocorticoid receptor (Homo sapiens) (UniProt P04150). In words: GR-GFP Redistribution (AID 450;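 active = compounds whose dose series gives a full or clear partial fitted curve of increased nuclear translocation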; also: potency is read from the fitted curve at half-maximal effect). The conditions noted are these: U2OS GR-GFP nuclear translocation, laser cytometry, 2 h.
Chain of Glucocorticoid receptor (Homo sapiens) (P04150 whole entry, looked up, the tested form may be a part): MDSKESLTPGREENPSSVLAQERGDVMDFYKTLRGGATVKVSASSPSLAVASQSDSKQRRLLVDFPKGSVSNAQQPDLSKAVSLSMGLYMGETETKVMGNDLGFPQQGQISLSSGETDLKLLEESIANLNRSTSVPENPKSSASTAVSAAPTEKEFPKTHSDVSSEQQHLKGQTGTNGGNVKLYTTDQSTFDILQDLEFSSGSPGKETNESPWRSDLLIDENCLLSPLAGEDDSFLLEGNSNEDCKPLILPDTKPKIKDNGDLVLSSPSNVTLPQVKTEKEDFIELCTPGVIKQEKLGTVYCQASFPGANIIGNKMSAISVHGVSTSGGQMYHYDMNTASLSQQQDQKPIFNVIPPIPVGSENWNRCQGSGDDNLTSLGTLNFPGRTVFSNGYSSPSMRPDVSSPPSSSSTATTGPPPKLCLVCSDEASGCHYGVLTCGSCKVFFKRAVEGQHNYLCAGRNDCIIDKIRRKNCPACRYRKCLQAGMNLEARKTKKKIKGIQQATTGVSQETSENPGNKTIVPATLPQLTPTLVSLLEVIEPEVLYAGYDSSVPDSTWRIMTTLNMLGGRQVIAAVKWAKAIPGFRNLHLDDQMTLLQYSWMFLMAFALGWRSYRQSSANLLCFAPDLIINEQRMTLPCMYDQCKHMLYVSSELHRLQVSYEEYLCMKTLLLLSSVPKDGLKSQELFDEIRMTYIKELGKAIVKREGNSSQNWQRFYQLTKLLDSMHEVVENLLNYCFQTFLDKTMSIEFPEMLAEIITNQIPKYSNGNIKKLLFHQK
Assay [8] shares this target. In words: GR-EFC Redistribution (AID 451; calls by dose curve; also: potency is read from the fitted curve at half-maximal effect). The conditions noted are these: CHO-K1 GR-EFC translocation, beta-gal luminescence, 2 h. The procedure, abridged: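 Translocation of GR-ED fusion to nuclear EA restores b-gal, read by luminescence after 1 h room-temperature detection. Engineered CHO-K1 biosensor cells, 1,000/well, exposed 2 h at 37 C to titrations up to 46 uM final.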

In assay [9] the target is Mitogen-activated protein kinase 10 (Mus musculus) (UniProt Q61831). Put plainly: JNK3 AlphaScreen Assay (AID 530; active = well fitted curve in either direction with a large enough effect, not every such curve was filed as active;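 also: kinase came from lysate of stimulated human HepG2 cells; signal reports phosphorylation of biotinylated GST-cJun 1-79 at Ser73 with 10 µM ATP; % is scaled to controls: 0 for no effect and ±100 for the full control effect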). The procedure, abridged: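 qHTS titrations with 15 min compound pre-incubation before adding ATP (10 uM final). Read-out: AlphaScreen of Ser73-phosphorylated biotin-GST-cJun using HepG2 lysate JNK3 activated by IL-1β and TNFα.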
On the technique in general: Bead proximity is the source of the signal in Alpha formats.

In assay [10] the target is Cytochrome P450 3A4 (Homo sapiens) (UniProt P08684). In words: qHTS Assay for Activators of Cytochrome P450 3A4 (AID 885). Also: nearly all actives have a fitted effect of over 65% in size. The procedure, abridged: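 Using 20nM recombinant human CYP3A4 in potassium phosphate (200mM), substrate Luciferin-PPXE at 25uM, luminescent luciferin detection followed a 60-min RT NADPH reaction; data scaled to 57 uM ketoconazole.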
The target in assay [11] is Cytochrome P450 2D6 (Homo sapiens) (UniProt P10635). Put plainly: qHTS Assay for Inhibitors and Substrates of Cytochrome P450 2D6 (AID 891). Also: potency is read from the fitted curve at half-maximal effect; nearly all actives have a fitted effect of over 60% in size. The procedure, abridged: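 Luminescent read-out of luciferin formed by 5 nM human CYP2D6 demethylating 30 uM Luciferin-ME EGE (Km level) over 60 min at room temperature after NADPH regeneration addition. Data normalized to full inhibition by 1.43 uM quinidine.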
Chain of Cytochrome P450 2D6 (Homo sapiens) (P10635 whole entry, looked up): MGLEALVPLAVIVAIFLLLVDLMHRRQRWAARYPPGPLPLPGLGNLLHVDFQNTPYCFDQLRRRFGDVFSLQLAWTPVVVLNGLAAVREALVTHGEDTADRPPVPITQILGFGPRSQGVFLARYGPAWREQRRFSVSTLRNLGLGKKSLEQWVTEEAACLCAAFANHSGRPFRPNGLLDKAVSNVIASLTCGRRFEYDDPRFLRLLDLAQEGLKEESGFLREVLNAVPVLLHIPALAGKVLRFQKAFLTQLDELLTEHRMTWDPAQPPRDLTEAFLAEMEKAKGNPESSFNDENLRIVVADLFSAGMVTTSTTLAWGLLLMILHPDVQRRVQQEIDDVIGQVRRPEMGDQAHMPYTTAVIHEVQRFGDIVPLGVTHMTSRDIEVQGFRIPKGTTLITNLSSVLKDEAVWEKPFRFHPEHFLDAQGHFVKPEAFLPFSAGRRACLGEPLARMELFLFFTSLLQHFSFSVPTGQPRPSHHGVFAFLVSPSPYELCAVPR

In assay [12] the target is DNA dC->dU-editing enzyme APOBEC-3G (Homo sapiens) (UniProt Q9HC16). In words: qHTS for inhibitors of Vif-A3G interactions: Validation (AID 588379). Also: 0% is about no effect. In a few lines:
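Yellow fluorescence (Ex 488, Em 500-530) of Vif-coexpressing HeLa A3G-eYFP cells, scanned by Acumen cytometer, reports blocked A3G degradation. Cells plated at 700/well overnight at 37 deg C before compound addition, then a further overnight compound incubation at 37 deg C.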

Assay [13] can be described thus: AP1 Signaling Pathway (AID 357; active = well fitted curve in either direction with a large enough effect, not every such curve was filed as active;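 also: ME-180 reporter cells stimulated with EGF at its EC50 level; % is scaled to controls: 0 for no effect and ±100 for the full control effect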). The settings on record: ME-180 AP-1-bla reporter, EGF-induced, beta-lactamase ratio, 5 h. The procedure, abridged:
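Cells are seeded overnight, exposed to compound titrations and an EC50 level of EGF for 5 hours at 37 °C, then loaded with CCF4 dye for 2.5 hours. Beta-lactamase activity under the AP-1 element is read as a blue/green ratio.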

The nature of assay [14]: Stat Signaling Pathway (AID 446; active = well fitted curve in either direction with a large enough effect, not every such curve was filed as active;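 also: ME-180 cervical cancer cells given 40 pM IL-6 alongside compound; SIE-controlled beta-lactamase reporter measured as 460/530 nm FRET emission ratio; % is scaled to controls: 0 for no effect and ±100 for the full control effect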). The conditions noted are these: ME-180 (cervical carcinoma) SIE beta-lactamase reporter, IL-6 stimulated, 5 h; at 17.2 µM (top of the series). The procedure, abridged:
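Overnight-plated ME-180 cells bearing a STAT Inducible Element beta-lactamase reporter; 5 h co-exposure to compound and 40 pM IL-6; values normalized to 300 pM IL-6 and 125 nM JAK inhibitor controls.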

The target in assay [15] is Guanine nucleotide-binding protein G(i) subunit alpha-1 (Homo sapiens) (UniProt P63096). Put plainly: qHTS Assay for Inhibitors of RGS12 GoLoco Motif Activity (Green Fluorophore) (AID 879).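 Also: 0% = labeled peptide with Gαi1 and full inhibition = labeled peptide alone without protein; negative values mean loss of peptide binding seen as reduced polarization.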 The procedure, abridged: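 A drop in FITC polarization marked displacement of the FITC-tagged RGS12 GoLoco peptide (10 nM) from Gαi1 (50 nM). Compounds were incubated 10 min at room temperature in Tris pH 7.5 buffer containing 150 mM NaCl, 0.1 mM GDP and 0.05% NP40; unlabeled peptide titration served as control.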

The target in assay [16] is Muscarinic acetylcholine receptor M1 (Rattus norvegicus) (UniProt P08482). In words: qHTS Assay for Antagonists of Acetylcholine Muscarinic M1 Receptor: Kinetic Measurement of Intracellular Calcium Response (AID 943). Also: potency is read from the fitted curve at half-maximal effect; nearly all actives have a fitted effect of over 75% in size. The procedure, abridged: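 Antagonism measured as reduction of carbachol-evoked (EC80, 100 nM final) calcium flux in rat M1-CHO cells after 10 min compound exposure. Fluo-4 signal read kinetically; ratio of maximal to basal fluorescence.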
Chain of Muscarinic acetylcholine receptor M1 (Rattus norvegicus) (P08482 whole entry, looked up): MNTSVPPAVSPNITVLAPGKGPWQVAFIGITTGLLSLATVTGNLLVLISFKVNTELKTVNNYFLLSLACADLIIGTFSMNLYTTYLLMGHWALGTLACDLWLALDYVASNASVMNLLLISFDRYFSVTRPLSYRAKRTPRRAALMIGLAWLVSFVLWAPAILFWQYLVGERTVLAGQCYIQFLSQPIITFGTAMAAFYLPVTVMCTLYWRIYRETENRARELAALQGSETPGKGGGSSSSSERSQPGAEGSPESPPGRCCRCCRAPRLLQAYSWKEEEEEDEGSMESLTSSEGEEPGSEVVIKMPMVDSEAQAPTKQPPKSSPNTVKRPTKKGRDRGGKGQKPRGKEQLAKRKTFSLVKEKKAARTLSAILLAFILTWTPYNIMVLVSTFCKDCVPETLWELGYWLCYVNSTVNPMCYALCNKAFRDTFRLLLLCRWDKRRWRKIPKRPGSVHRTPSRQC

Assay [17] has the same target. Put plainly: qHTS Assay for Antagonists of Acetylcholine Muscarinic M1 Receptor: Measurement of IP-One Response (AID 944). Also: potency is read from the fitted curve at half-maximal effect; nearly all actives have a fitted effect of over 75% in size. In a few lines: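 IP1 accumulation measured via TR-FRET between d2-IP1 and Eu-cryptate anti-IP1 antibody after carbachol (200 nM, EC80) stimulation for 30 min; rat M1-transfected CHO cells received compound 10 min before agonist.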
For assay [18], the target named is Pyruvate kinase (Leishmania mexicana) (UniProt Q27686). In words: qHTS Validation Assay for Inhibitors of Leishmania Mexicana Pyruvate Kinase (AID 945).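 Also: 0% = DMSO only neutral control wells.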 The procedure, abridged: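 An endpoint luciferase assay: 0.2 nM LmPYK E451W turns over 0.5 mM PEP with 0.1 mM ADP for 1 h at room temperature, pH 7.2, before PKLight addition. Values are normalized to DMSO-only wells.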
Chain of Pyruvate kinase (Leishmania mexicana) (Q27686 2-499 E452W): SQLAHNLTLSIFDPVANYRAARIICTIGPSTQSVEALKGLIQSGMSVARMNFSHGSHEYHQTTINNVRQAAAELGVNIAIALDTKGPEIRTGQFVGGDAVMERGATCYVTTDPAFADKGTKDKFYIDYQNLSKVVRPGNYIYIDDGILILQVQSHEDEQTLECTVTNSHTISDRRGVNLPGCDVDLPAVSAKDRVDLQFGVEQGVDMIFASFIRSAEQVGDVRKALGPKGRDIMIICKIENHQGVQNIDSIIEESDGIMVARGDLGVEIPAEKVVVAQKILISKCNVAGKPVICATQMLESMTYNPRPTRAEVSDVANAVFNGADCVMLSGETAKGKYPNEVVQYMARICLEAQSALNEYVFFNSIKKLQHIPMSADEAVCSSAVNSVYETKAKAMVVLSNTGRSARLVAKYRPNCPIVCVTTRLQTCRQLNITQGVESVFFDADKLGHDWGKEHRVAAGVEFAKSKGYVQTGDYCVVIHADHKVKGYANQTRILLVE

For assay [19], the target named is Pyruvate kinase PKM (Homo sapiens) (UniProt P14618). In words: qHTS Assay for Activators of Human Muscle Pyruvate Kinase (AID 954; active = well fitted curve in the direction sought with a large enough effect, not every such curve was filed as active;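 also: 0% = uninhibited enzyme and -100% = no enzyme or full thiadiazolimine inhibition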). In a few lines: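 Screening used highly purified human pyruvate kinase M2 under submaximal activity, with PEP at its Km and ADP below Km. After an hour at room temperature, ATP was read by luciferase luminescence.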
Assay [20] has as its target Alpha-galactosidase A (Homo sapiens) (UniProt P06280). Put plainly: Counterscreen for Glucocerebrosidase Inhibitors: qHTS Assay for Human alpha-Galactosidase at pH 4.5 (AID 992). Also: 0% is about no effect. The procedure, abridged:
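Each compound is preincubated briefly with 2 nM enzyme before substrate addition (80 uM); plates then sit 20 min at ambient temperature, are quenched with 1M NaOH/1M glycine, and read fluorometrically.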

Assay [21] addresses alpha-glucosidase (Oryza sativa, rice) (UniProt Q653V4). In words: Counterscreen for Glucocerebrosidase Inhibitors: qHTS Assay for Rice alpha-Glucosidase at pH 5.0 (AID 997).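 Also: 0% = full activity with enzyme and -100% = basal without enzyme.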 The procedure, abridged: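 Endpoint fluorogenic assay at pH 5.0: compounds (0.7 nM to 77 uM) titrated against 4 nM rice enzyme and 400 uM 4-MU-alpha-glucoside for 20 min at room temperature; NaOH/glycine stop, read ex 365/em 440 nm, Hill-fitted AC50.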

The nature of assay [22]: qHTS Assay for Lipid Storage Modulators (AID 1519; calls by dose curve). The conditions noted are these: Drosophila S3 cells, BODIPY lipid droplet/cell ratio, laser cytometry, cells loaded with oleic acid. The procedure, abridged: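 Cells seeded at 5,000 per well were treated with compounds over a concentration series and loaded with oleic acid (400 uM, as added). Lipid droplet fluorescence (488 nm excitation, 500-530 nm channel) was read by laser-scanning cytometry and normalized to 20 uM Triacsin C.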

The target in assay [23] is Ubiquitin carboxyl-terminal hydrolase 1 (Homo sapiens) (UniProt O94782). Put plainly: Inhibitors of USP1/UAF1: Pilot qHTS (AID 504865).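 Also: rhodamine fluorescence freed from ubiquitin-rhodamine substrate followed over time; top concentration of the series differs between compounds; % is scaled to controls: 0 for no effect and ±100 for the full control effect; nearly all actives have a fitted effect of over 35% in size.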 The procedure, abridged:
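USP1/UAF1 complex (1nM) preincubated with compound 15 min at room temperature, then Ub-Rho substrate (150nM final) added. Fluorescence read kinetically at 480/540 nm, 6 reads every 60 seconds. Buffer: 50mM HEPES pH 7.8, 0.5mM EDTA, 0.1 mg/ml BSA, 1mM TCEP, 0.01% Tween-20.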

Chain of DNA dC->dU-editing enzyme APOBEC-3G (Homo sapiens) (Q9HC16 whole entry, looked up): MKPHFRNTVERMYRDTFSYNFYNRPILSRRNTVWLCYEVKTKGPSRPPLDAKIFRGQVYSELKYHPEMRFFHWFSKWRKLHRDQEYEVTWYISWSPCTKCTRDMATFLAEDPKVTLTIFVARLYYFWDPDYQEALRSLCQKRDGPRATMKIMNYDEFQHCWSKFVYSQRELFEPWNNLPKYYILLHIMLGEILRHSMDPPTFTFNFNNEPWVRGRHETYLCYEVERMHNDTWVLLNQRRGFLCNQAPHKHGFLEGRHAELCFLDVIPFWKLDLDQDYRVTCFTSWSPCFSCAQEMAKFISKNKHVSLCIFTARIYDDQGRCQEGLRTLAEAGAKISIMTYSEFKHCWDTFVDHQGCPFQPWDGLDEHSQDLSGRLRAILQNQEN
Chain of Ubiquitin carboxyl-terminal hydrolase 1 (Homo sapiens) (O94782 whole entry, looked up): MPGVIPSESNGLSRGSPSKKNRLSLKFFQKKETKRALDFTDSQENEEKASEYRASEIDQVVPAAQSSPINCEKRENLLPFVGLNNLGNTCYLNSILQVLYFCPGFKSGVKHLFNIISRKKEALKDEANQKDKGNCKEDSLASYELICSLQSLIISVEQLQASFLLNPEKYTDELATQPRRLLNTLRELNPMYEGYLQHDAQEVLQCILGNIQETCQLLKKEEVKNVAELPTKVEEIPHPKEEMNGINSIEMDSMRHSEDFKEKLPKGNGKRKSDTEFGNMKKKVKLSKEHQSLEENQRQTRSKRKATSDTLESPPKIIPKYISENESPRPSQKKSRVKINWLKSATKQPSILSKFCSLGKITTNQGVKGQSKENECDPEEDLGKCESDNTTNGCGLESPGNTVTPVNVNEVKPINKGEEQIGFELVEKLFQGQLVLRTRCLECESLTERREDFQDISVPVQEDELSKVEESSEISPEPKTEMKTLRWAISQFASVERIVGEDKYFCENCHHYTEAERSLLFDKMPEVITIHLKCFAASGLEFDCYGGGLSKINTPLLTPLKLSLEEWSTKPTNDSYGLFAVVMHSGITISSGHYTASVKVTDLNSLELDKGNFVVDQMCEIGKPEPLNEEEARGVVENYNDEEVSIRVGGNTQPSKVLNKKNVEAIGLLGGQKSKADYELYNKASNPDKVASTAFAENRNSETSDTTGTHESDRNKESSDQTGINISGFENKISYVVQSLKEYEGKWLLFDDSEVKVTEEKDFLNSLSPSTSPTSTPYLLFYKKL
Chain of Alpha-galactosidase A (Homo sapiens) (P06280 whole entry, looked up): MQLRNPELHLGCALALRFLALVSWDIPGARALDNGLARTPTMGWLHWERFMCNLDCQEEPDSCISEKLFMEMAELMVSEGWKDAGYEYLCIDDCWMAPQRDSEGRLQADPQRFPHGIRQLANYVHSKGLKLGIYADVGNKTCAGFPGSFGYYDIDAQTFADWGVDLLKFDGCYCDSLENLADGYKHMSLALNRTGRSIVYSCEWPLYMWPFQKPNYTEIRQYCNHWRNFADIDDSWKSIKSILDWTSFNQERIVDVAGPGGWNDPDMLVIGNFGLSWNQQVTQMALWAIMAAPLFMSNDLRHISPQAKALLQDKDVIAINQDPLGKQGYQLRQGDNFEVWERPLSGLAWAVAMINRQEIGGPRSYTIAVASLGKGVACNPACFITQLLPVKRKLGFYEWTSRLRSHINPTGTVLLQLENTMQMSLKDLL

On to `c1ncc(CCCC2CCNCC2)[nH]1`, for which the Potency entry in [1] and in [2] was “inactive” each time.

With `O=C(O)C1NCCN(C(=O)c2ccc3c(ccc4ccccc43)c2)C1C(=O)O` (stereo unspecified), the Potency result in assay [1], in assay [2] and in assay [3] was “inactive” in each case. In addition, in assay [4], the max response is 28.7% (inactive).

For `CCCCCCCCCCCCCCCC(=O)OC(CO)CO`, the Potency result in assay [5], in [1], in assay [2] and in assay [3] was “inactive” in each case.

`COc1ccc(Cl)cc1N=Nc1ncc[nH]1`: the Potency in assay [6] is 0.631 µM (active); in assay [7] it was > 46 µM (inactive); in [8], > 46 µM (inactive); in assay [11], 2.51 µM (active); in [3] it was 35.5 µM (active). In addition, the Potency result in [9], in assay [10], in [12], in assay [1] and in assay [2] was “inactive” throughout.

With `C[C@@H]([C@H](O)c1ccc(O)cc1)N1CCC(Cc2ccccc2)CC1`, the activity change, negative = inhibition in [13] (at 17.2 µM (top of the series)) was -4.89% (inactive); in [13] (at 38 µM (top of the series)), -7.76% (inactive); in assay [22] (at 25.7 µM (top of the series)), -1.79% (inactive). Also, the activity, negative = inhibition in assay [14] was 8.14% (inactive). In addition, the Potency in assay [7] is > 46 µM (inactive) and > 20.6 µM (inactive); in assay [8], > 46 µM (inactive) and > 20.6 µM (inactive); in assay [16], 12.6 µM (active); in [17] it was 7.94 µM (active). Moreover, the Potency entry in assay [9], in assay [18], in assay [23], in [12], in assay [1] and in assay [2] was “inactive” throughout. The call in assay [15], in assay [19], in assay [20] and in assay [21] was inactive. Besides, the max response in [22] (measured here: cell count channel max response) is -1.79%; in assay [22] (measured here: lipid channel max response), -6.29%; in [4] it was -8.82% (inactive).
